# Screening results deposited in PubChem BioAssay by National Center for Advancing Translational Sciences (NCATS).
# Most compounds without a hit are left out; they make up all but 10% or so of the library.
# NIH3T3 tox: kills NIH 3T3 cells; 4.3% of 94,000 active; Potency, µM (top dose mostly 96.7 µM), for the others: top-dose activity change, negative = cytotoxicity, hits mostly inhibitors; NIH 3T3 viability, CellTiter-Glo ATP luminescence, 48-72 h; also: nearly all actives have a fitted effect of over 55% in size
#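 NIH 3T3 cells at 400 cells/well received 23 nL of compound by pintool and were incubated 48 or 72 h at 37 °C. Viability was read as ATP-coupled CellTiter-Glo luminescence.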
# HEK293 tox: cytotoxic compounds in HEK 293 cells. AID 1345083. HEK 293 viability, ATP luminescence (CellTiter-Glo), 48-72 h. 6.6% of 94,000 active. Potency, µM (top dose mostly 115 µM), for the others: top-dose activity change, negative = cytotoxicity, hits mostly inhibitors; also: nearly all actives have a fitted effect of over 60% in size
#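 Viability of HEK 293 cells, plated at 250 cells/well, was judged by cellular ATP after compound treatment for 48 or 72 hr. Luminescence was imaged 10 min after CellTiter-Glo addition at room temperature.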
# GPT2 inh: inhibitors of human GPT2 alanine aminotransferase | Potency, µM (doses to about 57.7 µM), for the others: top-dose activity change, negative = inhibition, usual class: inhibitors | Q8TD30 | Recombinant GPT2, coupled pyruvate oxidase/HRP Amplex Red fluorescence | 0.25% of 100,000 active; also: nearly all actives have a fitted effect of over 60% in size
#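 Inhibition is scored from Amplex Red fluorescence generated when pyruvate oxidase and HRP act on pyruvate released by GPT2. Reactions contain 10ng/uL enzyme, 250uM a-KG and 2mM L-alanine and run 30 min at room temperature.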
# Luciferase inh: inhibitors of firefly (Photinus pyralis) luciferase; purified P. pyralis luciferase, luminescence, biochemical; Potency, µM (highest dose often 115 µM), usual class: inhibitors; 2.5% of 76,000 active; AID 1347043; also: nearly all actives have a fitted effect of over 65% in size
#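 Luminescence read by CCD imager after adding enzyme (10nM final) to wells holding compound, titrated in qHTS. Substrates 10uM each D-luciferin and ATP; buffer 50mM Tris acetate pH 7.5, 10mM Mg acetate, Tween-20, BSA.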
# NPR1 antag: antagonists of human natriuretic peptide receptor Npr1 | Potency, µM (series often up to 46.3 µM), inactives show at the top dose activity change, negative = inhibition, usual class: inhibitors | HEK293 hNpr1 GloSensor cGMP, ANP-stimulated luminescence | 1.6% of 76,000 active; calls by dose curve; also: nearly all actives have a fitted effect of over 60% in size
# Target sequence (P16066 whole entry, looked up): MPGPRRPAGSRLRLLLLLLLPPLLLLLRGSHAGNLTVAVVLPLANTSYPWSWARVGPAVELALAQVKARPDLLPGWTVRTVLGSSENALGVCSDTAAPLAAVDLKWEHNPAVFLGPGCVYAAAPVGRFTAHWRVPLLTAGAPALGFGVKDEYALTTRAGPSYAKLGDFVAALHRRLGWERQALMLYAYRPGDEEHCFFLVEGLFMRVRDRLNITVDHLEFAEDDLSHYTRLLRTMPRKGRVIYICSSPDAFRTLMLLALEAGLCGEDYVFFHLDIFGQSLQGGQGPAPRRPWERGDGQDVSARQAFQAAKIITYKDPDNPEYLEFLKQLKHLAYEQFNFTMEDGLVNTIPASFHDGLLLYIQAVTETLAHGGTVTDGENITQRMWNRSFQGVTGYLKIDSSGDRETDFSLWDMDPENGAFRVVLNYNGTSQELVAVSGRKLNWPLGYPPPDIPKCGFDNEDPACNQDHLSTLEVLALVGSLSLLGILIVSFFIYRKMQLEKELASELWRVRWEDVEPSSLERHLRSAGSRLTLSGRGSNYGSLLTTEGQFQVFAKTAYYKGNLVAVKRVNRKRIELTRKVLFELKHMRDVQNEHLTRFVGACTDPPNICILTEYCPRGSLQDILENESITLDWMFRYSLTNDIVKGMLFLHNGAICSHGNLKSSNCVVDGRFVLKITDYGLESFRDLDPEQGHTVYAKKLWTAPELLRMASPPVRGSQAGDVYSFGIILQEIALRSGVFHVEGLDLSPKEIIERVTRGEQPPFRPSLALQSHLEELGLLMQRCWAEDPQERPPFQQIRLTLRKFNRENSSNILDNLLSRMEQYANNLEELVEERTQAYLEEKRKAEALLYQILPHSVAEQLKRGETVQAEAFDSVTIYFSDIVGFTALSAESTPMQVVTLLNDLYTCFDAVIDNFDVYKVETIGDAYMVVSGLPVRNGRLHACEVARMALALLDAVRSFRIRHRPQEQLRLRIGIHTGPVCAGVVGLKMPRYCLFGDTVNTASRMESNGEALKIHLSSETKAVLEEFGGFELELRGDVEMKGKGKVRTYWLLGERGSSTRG
#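 Compound pre-incubated 30 min at room temperature on GloSensor-loaded HEK293 cells stably carrying hNpr1 and the pGS-40F cGMP biosensor. Stimulation uses hNppA at 0.1 nM final; luminescence is taken at baseline and 20 min post-agonist.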
# Starred values were filed as active, the others as inactive; i = inactive; ? = inconclusive; . = not tested or not shown; ! = not confirmed by another sample; [ ] = another dose, or the depositor's remark. Unless noted, calls follow the shape of the dose curve; as a rule, active = well fitted curve in the direction sought with a large enough effect; inconclusive = small, poorly fitted or top-dose-only effect, or another doubt; inactive = no such curve, though single readings can be large; an effect the other way counts as inactive or inconclusive. % is scaled to controls: 0 for no effect and ±100 for the full control effect; potency is read from the fitted curve at half-maximal effect.
SMILES,NIH3T3 tox,HEK293 tox,GPT2 inh,Luciferase inh,NPR1 antag
Cc1nnc(-c2cc(-c3cnn(C)c3)ccn2)n1Cc1ccccc1,44.7µM*,-15.2%[172 µM],2.0%[88.5 µM],i,6.0%[70.6 µM]
O=C(Nc1cccc(Cl)c1)C1CCc2sc(C(=O)N3CCCC3)cc2C1 (centres undefined),28.2µM*,39.8µM*,i,i,?
CC(C)CCN1CCOc2cc(C(=O)N(C)c3cccnc3)ccc2C1,?,112µM*,3.9%[88.5 µM],i,-14.7%[70.6 µM]
COc1cc(-c2cnc3n[nH]c(-c4ccc(F)cc4C)c3n2)ccn1,?,79.4µM*,i,i,-4.9%[70.6 µM]
COc1ccc(Cn2c(=O)c(C(=O)N3CCCC3)nc3cccnc32)cc1,-17.1%,-20.6%,i,.,.
COc1ccc(-c2cc(C(=O)NC3CC3)c3c(C4CCCNC4)noc3n2)cc1 (centres undefined),31.6µM*,31.6µM*,i,.,.
O=C(Nc1cccc(Cl)c1)c1ccc2oc(-c3ccnc(Cl)c3)nc2c1,?,?,-1.1%[88.5 µM],.,.
Cc1nc(CN2Cc3nc(-c4cccc(C(F)(F)F)c4)ccc3OCC2=O)cs1,79.4µM*,100µM*,4.4%[88.5 µM],i,-2.0%[70.6 µM]
COCCCn1c(=O)c(C(=O)N2CCN(C(=O)c3ccc(C)cc3)CC2)nc2cccnc21,-2.9%,-6.9%,3.4%,.,.
CC1(CCCCc2ccccc2)COc2ccc(C(=O)NCc3ccncc3)cc2N1 (centres undefined),?,89.1µM*,-24.6%[88.5 µM],i,?
CN(C)S(=O)(=O)N1CCC(Oc2ccc(C(=O)NCCc3ccncc3)cc2)CC1,?,?,i,i,-13.0%
CCC(=O)N1CCc2c(C(=O)Nc3ccc(OC)c(OC)c3)cccc21,-16.3%,-16.5%,-7.8%,i,1.8%
CC(C)C(=O)NCCNC(=O)c1ccc(-c2cncnc2)cc1,-18.7%[138 µM],2.5%[172 µM],.,.,.
Cc1ccc([S+](=O)([O-])N2CCCC(C(=O)N3CCC(N4Cc5cccn5C4=O)CC3)C2)cc1 (centres undefined),?,44.7µM*,i,.,.
O=C(Nc1ccc(F)cc1)C1CCc2nnc(-c3cccc(C(F)(F)F)c3)n21 (centres undefined),?,?,i,.,.
COCCNC(=O)[C@H]1C[C@H](Oc2ccccc2)CN1Cc1ccc(OC(F)(F)F)cc1,?,?,i,i,3.1%
Clc1ccc(CNC2(Cc3cc(COc4ccccc4)on3)COC2)cc1,?,79.4µM*,?,i,-20.8%[70.6 µM]
Cc1cc(C)nc(CNC(=O)c2ccc3nc(-c4ccc(F)cc4)cn3c2)n1,4.8%,0.6%,i,i,-0.8%
Cc1nc2c(OCC(=O)c3ccccc3)cccn2c(=O)c1-c1cc(C)n(-c2ccc(Cl)cc2)n1,?,?,-5.7%,28.2µM*,-0.2%
OCc1cccc(-c2ccc3ncc(Nc4ccccc4Cl)n3n2)c1,?,89.1µM*,-26.3%[88.5 µM],22.4µM*,-19.7%[70.6 µM]
CCN1C(=O)C2(CCN(S(=O)(=O)c3ccc(C(F)(F)F)cc3)CC2)c2ccccc21,-10.9%,31.6µM*,2.0%,i,-1.4%
CC(C)CNC(=O)c1cc(-c2ccccc2F)cc2c1OCCN2Cc1cccnc1,44.7µM*,50.1µM*,-14.4%[88.5 µM],i,-23.9%[70.6 µM]
Clc1ccc(-c2noc([C@@H]3Cc4nc[nH]c4CN3CC3CCCCC3)n2)cc1,28.2µM*,50.1µM*,3.6%[88.5 µM],i,-15.4%[70.6 µM]
Cc1ccc2c(n1)OC(COc1ccccc1)CN(c1ccccc1)C2=O (centres undefined),-11.3%[46.1 µM],?,i,.,.
Cc1ccc(C2=NC3(CCN(C(=O)COc4ccccc4)CC3)ON2)cc1,-23.4%,-18.8%,i,i,-11.8%
SMILES,NIH3T3 tox,HEK293 tox,GPT2 inh,Luciferase inh,NPR1 antag
O=C(CN1CCCCCCC1)N1CCn2nc(Cc3ccccc3)cc2C1,?,-29.4%,i,i,-12.9%
CC1Oc2ccc(NC(=O)C3CCCC3)cc2CN(Cc2ccc(F)cc2)C1=O (centres undefined),25.1µM*,?,i,i,-22.1%
COC(=O)CN1C(=O)N(CCc2ccccc2)C2(CCN(Cc3ccc4c(c3)CCO4)CC2)C1=O,2.0%,4.2%,i,i,5.1%
CC(C)CN1C(=O)CCc2cc(NC(=O)c3ccc4c(c3)OCO4)ccc21,?,39.8µM*,?,?,-13.4%
Cc1cccc(C2c3cc(OCc4nc(C(=O)NC(C)C)co4)ccc3CCN2C(=O)C2CC2)c1 (centres undefined),14.1µM*,17.8µM*,i,i,-15.6%
Cn1cccc1CN1CCCC2(Cc3ccccc3CNC2=O)C1 (centres undefined),-9.6%,?,i,.,.
CN(C)Cc1c(C(=O)NCCOc2ccc(C(=O)NO)cc2)oc2ccccc12,.,.,30.6µM*!,.,.
COCC(=O)NC1CCCN(c2ccc3nnc(C)n3n2)C1 (centres undefined),-1.0%[138 µM],i,.,.,.
FC(F)(F)c1cccc(-c2noc(-c3ccc(NCCN4CCOCC4)nc3)n2)c1,?,11.2µM*,i[11.5 µM],?,11.2µM*
CCn1nccc1C(=O)N1CC(Oc2ccc(-c3nc(-c4ccccc4)no3)cc2)C1,?,11.2µM*,i,?,4.47µM*
COc1ccc(C(=O)N2CC[C@@H]3COCCN(C)[C@@H]3C2)c(OC)c1,1.2%,?,i,22.4µM*,-10.9%
COc1ccc(C(=O)NC2CN(c3ccnc4ccnn34)C2)cc1,-33.7%,-5.2%,4.4%,.,.
COc1ccccc1CN1CC[C@@](C)(O)[C@H](N2CCCC2)C1,?,?,-8.0%,i,0.1%
Cc1noc(C2CC3(CCN(C(=O)CC4CCCC4)CC3)CN2C)n1 (centres undefined),-15.9%,-22.2%,i,i,-2.6%
O=C(Nc1ccc2c(N3CCOCC3)ncnc2c1)c1ccc(F)c(Cl)c1,35.5µM*,?,0.5%,i,-1.4%
Cc1c(CN(C)Cc2cccc(C(=O)Nc3ccc(C#N)cc3)c2)cnn1C,-29.3%,50.1µM*,i,i,-12.0%
COc1ncccc1-c1cc2[nH]ccc2c(C(=O)NCc2c(C)cc(C)[nH]c2=O)n1,50.1µM*,?,?,i,-0.4%[70.6 µM]
O=C1CO[C@H]2CCN(Cc3cccc(OC(F)(F)F)c3)CC[C@@H]2N1Cc1ccccc1,?,50.1µM*,i,i,-1.7%
